Reference: PubChem BioAssay AID1159580 (chemical genetic matrix, 2015)
The whole screen tested about 5,500 compounds, of which about 2,000 (36%) were called active. Not shown: some 18% with an inconclusive outcome. Cut-off read from the data, not from the text of the source: active = normalized growth mostly below about 0.91 (no sharp cut-off); inconclusive = no clear call, values can overlap the other calls; inactive = mostly above about 0.92. Some of the results follow.

Assay: chemical genetic growth profiling, strain panel (AID 1159580);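 note: tested at 20 µM; growth read once vehicle control cultures reached saturation at 30 °C; 1 = growth at the plate median or of vehicle wells; lower values mean less growth of the strain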
Settings: growth OD

Measured: normalized growth

C1CCN2CC3CC(CN4CCCCC34)C2C1 (centres undefined)
active: S. cerevisiae deletion strains, locus YLR418C, strain cdc73, stronger effect = lower value 0.811 | S. cerevisiae deletion strains, locus YNL307C, strain MCK1, stronger effect = lower value 0.294 | S. cerevisiae deletion strains, locus YPR163C, strain tif3, stronger effect = lower value 0.873 | S. cerevisiae deletion strains, strain wtn01, stronger effect = lower value 0.863
inactive: S. cerevisiae deletion strains, locus YJR043C, strain POL32, stronger effect = lower value 1.02 | S. cerevisiae deletion strains, locus YJR075W, strain HOC1, stronger effect = lower value 1.01 | S. cerevisiae deletion strains, locus YKL009W, strain mrt4, stronger effect = lower value 1.02 | S. cerevisiae deletion strains, locus YKL068W, stronger effect = lower value 1.01 | S. cerevisiae deletion strains, locus YKL085W, strain MDH1 (second series), stronger effect = lower value 1 | S. cerevisiae deletion strains, locus YKL085W, strain MDH1, stronger effect = lower value 1 | S. cerevisiae deletion strains, locus YKL160W, strain elf1, stronger effect = lower value 0.991 | S. cerevisiae deletion strains, locus YKL190W, strain CNB1, stronger effect = lower value 1 | S. cerevisiae deletion strains, locus YKR001C, strain vps1, stronger effect = lower value 0.964 | S. cerevisiae deletion strains, locus YKR026C, strain gcn3, stronger effect = lower value 1.02 | S. cerevisiae deletion strains, locus YKR091W, strain srl3, stronger effect = lower value 1.01 | S. cerevisiae deletion strains, locus YLL001W, strain dnm1, stronger effect = lower value 1.04 | S. cerevisiae deletion strains, locus YLL026W, stronger effect = lower value 1.01 | S. cerevisiae deletion strains, locus YLL041C, strain sdh2, stronger effect = lower value 1.02 | S. cerevisiae deletion strains, locus YLR027C, strain aat2, stronger effect = lower value 1.01 | S. cerevisiae deletion strains, locus YLR039C, strain RIC1, stronger effect = lower value 1.04 | S. cerevisiae deletion strains, locus YLR058C, strain SHM2, stronger effect = lower value 1.02 | S. cerevisiae deletion strains, locus YLR102C, strain apc9, stronger effect = lower value 1.01 | S. cerevisiae deletion strains, locus YLR221C, strain rsa3, stronger effect = lower value 1.01 | S. cerevisiae deletion strains, locus YLR258W, strain gsy2, stronger effect = lower value 1.02 | S. cerevisiae deletion strains, locus YLR262C, strain YPT6 (second series), stronger effect = lower value 1 | S. cerevisiae deletion strains, locus YLR262C, strain YPT6, stronger effect = lower value 1.01 | S. cerevisiae deletion strains, locus YLR268W, strain sec22, stronger effect = lower value 0.894 | S. cerevisiae deletion strains, locus YLR320W, strain mms22, stronger effect = lower value 1.03 | S. cerevisiae deletion strains, locus YLR330W, strain CHS5, stronger effect = lower value 1.01 | S. cerevisiae deletion strains, locus YLR342W, strain FKS1 (second series), stronger effect = lower value 1.03 | S. cerevisiae deletion strains, locus YLR342W, strain FKS1, stronger effect = lower value 1.02 | S. cerevisiae deletion strains, locus YLR357W, strain rsc2, stronger effect = lower value 1.04 | S. cerevisiae deletion strains, locus YLR370C, strain arc18, stronger effect = lower value 1.02 | S. cerevisiae deletion strains, locus YLR371W, strain rom2, stronger effect = lower value 0.967 | S. cerevisiae deletion strains, locus YLR384C, strain iki3, stronger effect = lower value 1.02 | S. cerevisiae deletion strains, locus YML016C, strain PPZ1, stronger effect = lower value 1.01 | S. cerevisiae deletion strains, locus YML032C, strain rad52, stronger effect = lower value 1.03 | S. cerevisiae deletion strains, locus YML120C, strain ndi1, stronger effect = lower value 1.01 | S. cerevisiae deletion strains, locus YML124C, strain tub3, stronger effect = lower value 1.01 | S. cerevisiae deletion strains, locus YMR058W, strain fet3, stronger effect = lower value 1.02 | S. cerevisiae deletion strains, locus YMR078C, strain ctf18, stronger effect = lower value 1.02 | S. cerevisiae deletion strains, locus YMR125W, strain sto1, stronger effect = lower value 1.06 | S. cerevisiae deletion strains, locus YMR129W, stronger effect = lower value 1.03 | S. cerevisiae deletion strains, locus YMR205C, strain PFK2, stronger effect = lower value 1.04 | S. cerevisiae deletion strains, locus YMR223W, strain ubp8, stronger effect = lower value 0.909 | S. cerevisiae deletion strains, locus YMR231W, strain pep5, stronger effect = lower value 1.02 | S. cerevisiae deletion strains, locus YMR263W, strain SAP30, stronger effect = lower value 0.997 | S. cerevisiae deletion strains, locus YMR307W, strain GAS1, stronger effect = lower value 1.02 | S. cerevisiae deletion strains, locus YNL067W, strain RPL9B, stronger effect = lower value 0.988 | S. cerevisiae deletion strains, locus YNL071W, strain lat1, stronger effect = lower value 1.02 | S. cerevisiae deletion strains, locus YNL128W, strain TEP1, stronger effect = lower value 1.01 | S. cerevisiae deletion strains, locus YNL153C, strain GIM3, stronger effect = lower value 0.986 | S. cerevisiae deletion strains, locus YNL209W, strain ssb2, stronger effect = lower value 1.02 | S. cerevisiae deletion strains, locus YNL233W, strain BNI4, stronger effect = lower value 0.998 | S. cerevisiae deletion strains, locus YNL248C, strain rpa49, stronger effect = lower value 1.02 | S. cerevisiae deletion strains, locus YNL250W, strain rad50, stronger effect = lower value 1.03 | S. cerevisiae deletion strains, locus YNL271C, strain bni1, stronger effect = lower value 1.01 | S. cerevisiae deletion strains, locus YNL298W, strain CLA4, stronger effect = lower value 1.01 | S. cerevisiae deletion strains, locus YNL322C, strain KRE1 (second series), stronger effect = lower value 1.01 | S. cerevisiae deletion strains, locus YNL322C, strain KRE1, stronger effect = lower value 1.01 | S. cerevisiae deletion strains, locus YNR049C, strain mso1, stronger effect = lower value 1.02 | S. cerevisiae deletion strains, locus YNR052C, strain pop2, stronger effect = lower value 1.02 | S. cerevisiae deletion strains, locus YOL006C, strain TOP1, stronger effect = lower value 1.03 | S. cerevisiae deletion strains, locus YOL012C, strain htz1 0.345 | S. cerevisiae deletion strains, locus YOL147C, strain pex11, stronger effect = lower value 1.01 | S. cerevisiae deletion strains, locus YOR001W, strain rrp6, stronger effect = lower value 1.01 | S. cerevisiae deletion strains, locus YOR061W, strain CKA2, stronger effect = lower value 1.01 | S. cerevisiae deletion strains, locus YOR069W, strain VPS5, stronger effect = lower value 1.01 | S. cerevisiae deletion strains, locus YOR070C, strain gyp1, stronger effect = lower value 1.02 | S. cerevisiae deletion strains, locus YOR080W, strain dia2, stronger effect = lower value 1.02 | S. cerevisiae deletion strains, locus YOR083W, strain WHI5, stronger effect = lower value 0.99 | S. cerevisiae deletion strains, locus YOR106W, strain vam3, stronger effect = lower value 1 | S. cerevisiae deletion strains, locus YOR136W, strain idh2, stronger effect = lower value 0.961 | S. cerevisiae deletion strains, locus YOR144C, strain elg1, stronger effect = lower value 1.01 | S. cerevisiae deletion strains, locus YOR184W, strain ser1, stronger effect = lower value 0.959 | S. cerevisiae deletion strains, locus YOR265W, strain rbl2, stronger effect = lower value 1.02 | S. cerevisiae deletion strains, locus YOR270C, strain vph1, stronger effect = lower value 1.03 | S. cerevisiae deletion strains, locus YOR290C, strain snf2, stronger effect = lower value 0.985 | S. cerevisiae deletion strains, locus YOR316C, strain cot1, stronger effect = lower value 1.01 | S. cerevisiae deletion strains, locus YPL051W, strain arl3, stronger effect = lower value 0.998 | S. cerevisiae deletion strains, locus YPL055C, strain LGE1, stronger effect = lower value 1 | S. cerevisiae deletion strains, locus YPL078C, strain atp4, stronger effect = lower value 1 | S. cerevisiae deletion strains, locus YPL106C, strain sse1, stronger effect = lower value 1.04 | S. cerevisiae deletion strains, locus YPL240C, strain hsp82, stronger effect = lower value 1.03 | S. cerevisiae deletion strains, locus YPL241C, strain CIN2, stronger effect = lower value 1.01 | S. cerevisiae deletion strains, locus YPR119W, strain clb2, stronger effect = lower value 1 | S. cerevisiae deletion strains, locus YPR141C, strain kar3, stronger effect = lower value 1.02 | S. cerevisiae deletion strains, locus YPR167C, strain met16, stronger effect = lower value 0.992 | S. cerevisiae strains, strain wild type, stronger effect = lower value 1.01
